# Data: the supplement of paper PMC10670038
# Counter-ions that a name gives are not always drawn. ± gives the standard deviation of the averaged measurements. In all, about 2,000 compounds were measured (“relative cell viability vs DMSO, compound + 0.2 uM CuET”: median about 1, lowest 2% from about 0.25 on). This is one part of a sample in which the lowest values are shown more often than they occur.
# Tested on: TE10
# Test: relative cell viability vs DMSO, compound + 0.2 uM CuET (fraction); TE10 is an esophageal squamous carcinoma line; higher = less cytotoxic
# Settings: 2 µM; co-treatment: CuET (bis(diethyldithiocarbamate)copper) 0.2 uM; 48 h
# Protocol: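 TE10 ESCC cells (1,000/well, 384-well plates) were treated with Selleck bioactive library compounds at 2 uM combined with 0.2 uM CuET (copper diethyldithiocarbamate) for 48 h. Viability was read by CellTiter-Glo and expressed relative to DMSO wells. Two technical replicates (A, B).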
row,SMILES,relative cell viability
1,CNCc1ccc(-c2[nH]c3cc(F)cc4c3c2CCNC4=O)cc1,1.3 ± 0.098
2,C=C(C)[C@@H]1CC[C@]2(C(=O)O)CC[C@]3(C)[C@H](CC[C@@H]4[C@@]5(C)CC[C@H](O)C(C)(C)[C@@H]5CC[C@]43C)[C@@H]12 [Betulinic acid],0.945 ± 0.13
3,CS(=O)(=O)Nc1ccc([N+](=O)[O-])cc1Oc1ccccc1 [Nimesulide],1.08 ± 0.044
4,O=[N+]([O-])c1ccc2c(c1)S(=O)(=O)C=C2 [Stattic],0.204 ± 0.018
5,CC(C)=CCCC(C)(OC1OC(COC2OCC(O)C(O)C2O)C(O)C(O)C1O)C1CCC2(C)C1C(O)CC1C3(C)CCC(OC4OC(CO)C(O)C(O)C4O)C(C)(C)C3CCC12C (stereo not given) [Gynostemma Extract],1.04 ± 0.076
6,COC(=O)CCSCc1ccc(-c2onc(C)c2NC(=O)OC(C)c2ccccc2Cl)cc1 (stereo not given),0.919 ± 0.024
7,CCCCN1CCCCC1C(=O)Nc1c(C)cccc1C (stereo not given) [Bupivacaine HCl],1.03 ± 0.16
8,CCN=C1N[C@@H]2[C@@H](O)[C@H](O)[C@@H](CO)O[C@@H]2S1 [Thiamet G],1.16 ± 0.065
9,COc1cc(C(=O)NS(=O)(=O)c2ccccc2C)ccc1Cc1cn(C)c2ccc(NC(=O)OC3CCCC3)cc12 [Zafirlukast],1.08 ± 0.019
10,CN1CCc2c(c3ccccc3n2Cc2ccc(C(=O)NO)cc2)C1 [Tubastatin A],1.375 ± 0.0024
11,Cn1cc(CNCC2CCN(c3ncc(C(=O)NO)cn3)CC2)c2ccccc21,0.171 ± 0.017
12,CN1CCc2c(c3ccccc3n2Cc2ccc(C(=O)NO)cc2)C1 [Tubastatin A HCl],0.979 ± 0.011
13,CCCCCCCCCCCCCCCC(=O)OCC(O)C1OC(=O)C(O)=C1O [L-Ascorbyl 6-palmitate],1.02 ± 0.04
14,C[C@@H]1[C@H](O)[C@@H](C)/C=C/C=C/C=C/C=C/C=C/C=C/C=C/[C@H](O[C@@H]2O[C@H](C)[C@@H](O)[C@H](N)[C@@H]2O)C[C@@H]2O[C@](O)(C[C@@H](O)C[C@@H](O)[C@H](O)CC[C@@H](O)C[C@@H](O)CC(=O)O[C@H]1C)C[C@H](O)[C@H]2C(=O)O [Amphotericin B],1.13 ± 0.11
15,COc1c/c(=C2\C=c3ccccc3=N2)[nH]/c1=C\c1[nH]c(C)cc1C [Obatoclax Mesylate (GX15-070)],0.354 ± 0.035
16,"Brc1ccc(C2CN3CCSC3=N2)cc1 (single isomer, unassigned; (-)) [(-)-p-Bromotetramisole Oxalate]",1.33 ± 0.11
17,Cc1cc(=O)oc2c(C=O)c(O)ccc12,1.24 ± 0.086
18,CN(NC(=O)CC(=O)NN(C)C(=S)c1ccccc1)C(=S)c1ccccc1 [Elesclomol (STA-4783)],0.0573 ± 0.0087
19,O=C(O)c1ccccc1 [Benzoic Acid],1.1 ± 0.072
20,O=C(O)CCNC(=O)c1ccccc1 [Betamipron],1.014 ± 0.0048
21,O=C(Nc1ccc2c(O)cc(S(=O)(=O)O)cc2c1)Nc1ccc2c(O)cc(S(=O)(=O)O)cc2c1,1.04 ± 0.058
22,COc1ccc(Oc2cc(C)c(-c3csc(NC(=O)c4ccncc4)n3)c(C)c2)cc1,0.89 ± 0.15
23,O=C(/C=C/c1ccc(O)c(O)c1)O[C@@H]1C[C@](O)(C(=O)O)C[C@@H](O)[C@H]1O [Chlorogenic Acid],1.1 ± 0.11
24,CC1(C)S[C@@H]2[C@H](NC(=O)[C@H](N)c3ccc(O)cc3)C(=O)N2[C@H]1C(=O)O [Amoxicillin Sodium],1.06 ± 0.069
25,CC1(C)S[C@@H]2[C@H](NC(=O)[C@H](N)c3ccc(O)cc3)C(=O)N2[C@H]1C(=O)O [Amoxicillin],0.42 ± 0.49
26,C=CC(=O)Nc1cccc(Nc2nc(Nc3ccc(OCCOC)cc3)ncc2F)c1,0.892 ± 0.11
27,O=S(=O)(c1ccccc1)N(CC(F)(F)F)c1ccc(C(O)(C(F)(F)F)C(F)(F)F)cc1,1 ± 0.084

row,SMILES,relative cell viability
1,CC(C)(O)C1CCC(C)(C2C(O)CC3(C)C4CC(OC5OC(CO)C(O)C(O)C5O)C5C(C)(C)C(OC6OCC(O)C(O)C6O)CCC56CC46CCC23C)O1 (stereo not given) [Astragaloside A],1.15 ± 0.069
2,O=C(/C=C/c1ccc(CN(CCO)CCc2c[nH]c3ccccc23)cc1)NO [LAQ824 (Dacinostat)],0.145 ± 0.0072
3,OCc1c[nH]c2ccccc12 [Indole-3-carbinol],1.1 ± 0.11
4,O=C(O)CCCc1c[nH]c2ccccc12 [3-Indolebutyric acid (IBA)],1.12 ± 0.072
5,CC1(C)CCCC2(C)C1CCC1(C)OC(=O)CC12 (stereo not given) [Sclareolide],1.05 ± 0.085
6,O=S(=O)(NCCNCC=Cc1ccc(Br)cc1)c1cccc2cnccc12,1.12 ± 0.058
7,CCN(CC)C(=S)SSC(=S)N(CC)CC [Disulfiram],0.0338 ± 0.0054
8,Cn1cc(-c2[nH]c3cc(NC(=O)[C@H](N)C4CCCCC4)cc4c3c2C=NNC4=O)cn1,0.702 ± 0.016
9,NC(=O)C1CCCc2c1[nH]c1ccc(Cl)cc21 (stereo not given) [EX 527 (Selisistat)],1.15 ± 0.033
10,CC(C)c1cc2c(N3CCN(C4=NCC(C)(C)S4)CC3)ncnc2s1 [MI-3 (Menin-MLL Inhibitor)],0.972 ± 0.023
11,CC1(C)CCC2=C(O1)c1ccccc1C(=O)C2=O [Beta-Lapachone],0.246 ± 0.051
12,CC1=CC(=O)c2ccccc2C1=O [Menadione],0.671 ± 0.13
13,C=CC(=O)Nc1cc(Nc2nccc(-c3c[nH]c4ccccc34)n2)c(OC)cc1N(C)CCN(C)C,0.476 ± 0.0093
14,Cc1ccc(-n2[nH]c(C)c(N=Nc3cccc(-c4cccc(C(=O)O)c4)c3O)c2=O)cc1C [Eltrombopag Olamine],1.145 ± 0.0091
15,Cc1ccc(-n2[nH]c(C)c(N=Nc3cccc(-c4cccc(C(=O)O)c4)c3O)c2=O)cc1C [Eltrombopag],1.04 ± 0.1
16,OC(CC1c2ccccc2-c2cncn21)C1CCCCC1 (stereo not given),1.13 ± 0.055
17,C#Cc1cccc(Nc2ncnc3cc(OCCOC)c(OCCOC)cc23)c1 [Erlotinib HCl (OSI-744)],1.18 ± 0.1
18,C#Cc1cccc(Nc2ncnc3cc(OCCOC)c(OCCO)cc23)c1,1.02 ± 0.013
19,C#Cc1cccc(Nc2ncnc3cc(OC)c(OCCCCCCC(=O)NO)cc23)c1,0.182 ± 0.024
20,C#Cc1cccc(Nc2ncnc3cc(OCCOC)c(OCCOC)cc23)c1 [Erlotinib],0.996 ± 0.091
21,CN(C)C(=O)c1ccc(S(=O)(=O)c2ccc(NC(=O)C(C)(O)C(F)(F)F)c(Cl)c2)cc1 (stereo not given),1.2 ± 0.14
22,CCc1cnn2c(NCc3ccc[n+]([O-])c3)cc(N3CCCC[C@H]3CCO)nc12,0.842 ± 0.12
23,COCC[n+]1c2c(n(Cc3cnccn3)c1C)C(=O)c1ccccc1C2=O [YM155 (Sepantronium Bromide)],0.111 ± 0.0058
24,CCCCCCCCCCCCCCCc1cccc(O)c1C(=O)O [Anacardic Acid],1.26 ± 0.019
25,CC1(C)Cc2c(-c3ccccc3)c(-c3ccc(Cl)cc3)c(CC(=O)O)n2C1 [Licofelone],1.17 ± 0.023
26,N#Cc1ccc2[nH]c(O)c(-c3ccc(CN4CCOCC4)cn3)c2c1,1.4 ± 0.13
27,Cc1nc2ccc(-n3ncc(C(=O)c4cc5ccccc5[nH]4)c3N)cc2[nH]1,0.987 ± 0.053

row,SMILES,relative cell viability
1,O=C(Nc1cccc(Cl)c1)c1ccccn1,1.24 ± 0.1
2,Clc1ccc(NN=C(c2ccccc2)c2ccccn2)nc1,0.03199 ± 0.00018
3,CN(C)C(=S)NN=C(c1ccccn1)c1ccccn1,0.943 ± 0.047
4,CC(=O)N[C@@H](CC(C)C)C(=O)N[C@@H](CC(C)C)C(=O)N[C@H](C=O)CCCNC(=N)N [Leupeptin Hemisulfate],1.16 ± 0.025
5,N#CC(=Cc1ccc(-c2cc(Cl)ccc2Cl)o1)C(=O)Nc1cccc2ncccc12,1.06 ± 0.03
6,COc1cc(C=CC(=O)N2CCC=CC2=O)cc(OC)c1OC [Piperlongumine],0.392 ± 0.035
7,CC(NC(=O)Cc1cc(F)cc(F)c1)C(=O)NC1C(=O)N(C)c2ccccc2-c2ccccc21 (stereo not given),0.97 ± 0.13
8,CC1=NN(c2ccc(C(=O)O)cc2)C(=O)C1=Cc1ccc(-c2cc(C)c(C)cc2[N+](=O)[O-])o1,0.872 ± 0.091
9,Cc1nc(-c2cn3c(n2)-c2ccc(-c4cnn(C(C)(C)C(N)=O)c4)cc2OCC3)n(C(C)C)n1,0.675 ± 0.072
10,OCc1ccc(-c2ccc(-c3ccc(CO)s3)o2)s1,0.225 ± 0.01
11,CC(=O)OCC(=O)[C@@]12N=C(C)O[C@@H]1C[C@H]1[C@@H]3CCC4=CC(=O)C=C[C@]4(C)[C@H]3[C@@H](O)C[C@@]12C [Deflazacort],1.03 ± 0.012
12,CCOc1nc2cccc(C(=O)O)c2n1Cc1ccc(-c2ccccc2-c2nnn[nH]2)cc1 [Candesartan],1.06 ± 0.031
13,CN(C)Cc1cccc(N=C(c2ccccc2)c2c(O)[nH]c3cc(C(N)=O)ccc23)c1,0.952 ± 0.014
14,Cc1[nH]c2ccccc2c1C1=C(NCCc2ccc(F)cc2)C(=O)N(C)C1=O,1.17 ± 0.023
15,Cc1[nH]c2ccccc2c1CCNCc1ccc(/C=C/C(=O)NO)cc1 [Panobinostat (LBH589)],0.151 ± 0.0045
16,Cc1[nH]c2ccccc2c1CCNC(=O)c1cccs1,1.01 ± 0.15
17,COc1c(O)cc2c(c1O)[C@@H]1O[C@H](CO)[C@@H](O)[C@H](O)[C@H]1OC2=O [Bergenin],1.18 ± 0.021
18,CN1CCC(NC(=O)c2cc(-c3c(O)cc(O)cc3Oc3ccc([N+](=O)[O-])cc3)on2)CC1,0.6427 ± 0.0019
19,NC1CC1c1ccc(-c2cccc(O)c2)cc1 (stereo not given),1.13 ± 0.036
20,Cn1cc(/C=C/C(=O)c2cccc(F)c2)cc1/C=C/C(=O)NO,0.872 ± 0.12
21,O=C(C=Cc1ccccc1)NC(NC(=S)Nc1ccc(Cl)cc1)C(Cl)(Cl)Cl (stereo not given),0.908 ± 0.014
22,O=C(/C=C/c1cccc(S(=O)(=O)Nc2ccccc2)c1)NO [Belinostat (PXD101)],0.195 ± 0.017
23,COC1C(O)CC(=O)OC(C)CC=CC=CC(OC2CCC(N(C)C)C(C)O2)C(C)CC(CC=O)C1OC1OC(C)C(OC2CC(C)(O)C(O)C(C)O2)C(N(C)C)C1O (stereo not given) [Spiramycin],1.11 ± 0.0071
24,COC(=O)CC(NC(=O)C(C)NC(=O)C(NC(=O)OCc1ccccc1)C(C)C)C(=O)CF (stereo not given),1.3 ± 0.057
25,CCCCc1nc2cc(/C=C/C(=O)NO)ccc2n1CCN(CC)CC [Pracinostat (SB939)],0.2435 ± 0.00015
26,CN(C)Cc1ccc(S(=O)(=O)n2ccc(/C=C/C(=O)NO)c2)cc1 [Resminostat],0.848 ± 0.19
